Compounds without any hit were thinned out: in the full panel of roughly 83,000, 20% have a hit.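 Cells were grown in 96-well plates and exposed to the test compound at a single concentration for 48 hours; results are reported as percent growth, with values below 10 considered active.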 Unmarked numbers belong to inactive results. The source made the active and inactive calls.

The test system of the assay is SNB-75 CNS. The assay can be described thus: NCI-60 one-dose screen, 48 h (100 = growth as untreated, 0 = no growth, -100 = all killed). To be noted: 10 µM unless noted. On the procedure: Growth inhibition of the SNB-75 human tumor cell line is measured as a screen for anti-cancer activity. Cells are grown in 96 well plates and exposed to the test compound for 48 hours. Compounds are tested at a single concentration, which is 10^-5 M for most compounds. The reported endpoint is percent growth (GI% or GIPRCNT), where numbers from 0 - 100% represent growth inhibition, and numbers from -100% - 0 represent cell death. For example, a value of 40 represents 60% growth inhibition. A value of 0 means no net growth occurred over the course of the experiment. A value of -40 indicates 40% of cells at the beginning of the experiment died by the end of the experiment. A value of -100 means all cells are dead at the end of the experiment.
NCI-60 Human Tumor Cell Lines Screen was performed using the standard one-dose NCI protocol, which is described in more detail at https://dtp.cancer.gov/discovery_development/nci-60/default.htm.
Compounds with GIPRCNT values below 10 were considered active. Activity score was based on GIPRCNT using the following formula: […]
Score is 0 for GIPRCNT values of 100 or above, 50 for GIPRCNT values of 0, and 100 for GIPRCNT values of -100.
Consider `CCN1CCN(Cc2ccc(C(=O)Nc3cccc(C#Cc4cccc5[nH]nc(N)c45)c3)cc2C(F)(F)F)CC1`, for which the growth is -62% (active). Consider `CCOc1ccc(C(=O)NC(=S)Nc2ccc(S(N)(=O)=O)cc2)cc1`, for which the growth is 76.9% [100 µM]. The same measure for `O=C(NN1C(=O)/C(=C/C=C/c2ccc([N+](=O)[O-])o2)SC1=S)c1ccc(Cl)cc1`: -93.4% (active); for `Cc1cc(=O)oc2cc(OCCCCOc3ccc(/C=C/C(=O)Nc4ccccc4N)cc3)ccc12`: 67%; for `CC(C)CSc1nc(NCCc2c[nH]c3ccccc23)c(C#N)c(-c2ccc(F)cc2)n1`: 61.1%. On to `Cc1ccc(-c2nc(C#N)c(S(=O)(=O)N3CCN(S(=O)(=O)c4ccc(Cl)cc4)CC3)o2)cc1`, for which the growth is 86.3%. Turning to `Cn1cc(-c2nc(N)nnc2-c2c[nH]c3ccc(F)cc23)c2cc(Br)cnc21`, the growth was -15.8% (active). As to `Cc1ccc(C(=O)CSc2nc3ccc(C)cc3c(=O)n2-c2ccc(F)cc2)cc1`, the growth is 7.91% (active). `COc1c(F)ccc(C(=O)Nc2ccc3nc(NC(=O)C4CCCN(S(=O)(=O)C5CC5)C4)sc3c2)c1F` (stereo not given): the growth was 56.3%. `CC(C)CCNC(=O)N/C(N)=N/c1nc2ccccc2s1`: the growth was 82.2%. `CCN(CC)c1ccc(/C=N/Nc2nc(-c3ccc(Br)cc3)cs2)c(O)c1`: the growth is 77.4%. In the case of `CC1(C)CC[C@]2(C(=O)O)CC[C@]3(C)C(=CCC4[C@@]5(C)C[C@@H](O)[C@@H]6OC(c7ccccc7F)OC[C@@]6(C)C5CC[C@]43C)C2C1` (stereo not given in full), the growth was 29.1%. As for `N#Cc1c(-c2ccc(Cl)cc2)nc2n[nH]c(-c3ccc(Cl)cc3)c2c1-c1cccs1`, the growth was 77.5%.

For the molecule `O=C1CC(Sc2n[nH]c(-c3ccncc3)n2)C(=O)N1c1ccc(Br)cc1` (stereo not given), the growth was 106%. With `CN1CCN(/C(=N\c2sc(-c3ccccc3)nc2-c2ccccc2)c2ccccc2)CC1`, the growth is 90%. The same measure for `COc1cc2c(c(OC)c1OC)C(=O)CC(c1cccc(NC(=O)c3cc(NC(=O)[C@@H](N)CO)ccc3C)c1)O2` (stereo not given in full): 135%; for `COc1ccc(-c2nc(SC(C)C)nc(NCCc3c[nH]c4ccccc34)c2C#N)cc1`: 65.6%; for `Cc1ccc2c(N)c(C(=O)Nc3ccc(-c4ccccc4)cc3)sc2n1`: 53.8%. As to `CC1(C)CC[C@]2(C(=O)O)CC[C@]3(C)C(=CCC4[C@@]5(C)C[C@@H](O)[C@@H]6OC(c7ccco7)OC[C@@]6(C)C5CC[C@]43C)C2C1` (stereo not given in full), the growth is 72.2%.

In the case of `COc1ccc(C(=O)/C=C/c2ccc(Cl)c(Cl)c2)cc1S(N)(=O)=O`, the growth is 6.46% (active).

As to `CC(=O)Nc1ccc(-c2cn(-c3cccc(C(=O)Nc4ccc(N5CCN(C)CC5)cc4)c3)nn2)cn1`, the growth was 99%.

Consider `CSc1ccc(NC(=O)c2ccc3nnn(/C(C#N)=C/c4ccccn4)c3c2)cc1`, for which the growth was 63.2%. For the molecule `NS(=O)(=O)c1ccc(-n2cc(-c3cccc(NC(=O)c4cc(Cl)cc(Cl)c4)c3)nn2)cc1`, the growth is 86.2%. For `CSc1ccc(C(=O)Nc2ccc3nnn(/C(C#N)=C/c4ccccn4)c3c2)cc1`, the growth is 55.9%. Regarding `COc1ccc(C(=O)/C=C/c2ccc3ccccc3c2)cc1S(N)(=O)=O`, the growth is -15.5% (active).

Regarding `O=C(COc1ccc(NC(=O)Nc2ccc(Cl)cc2)cc1)N/N=C/c1ccccc1`, the growth is -37.4% (active). Take `Cc1ccc(C2=NN(c3nc(-c4cc5ccccc5oc4=O)cs3)C(c3ccc(C)cc3)C2)cc1` (stereo not given): the growth was 96.2%. Take `COc1ccc(-c2nc(SCC(C)C)nc(NCCc3c[nH]c4ccccc34)c2C#N)cc1`: the growth was 74.1%. Regarding `COC(=O)/C=C/c1cccc2c1C(=O)NC(C)(c1cc3cc4ccccc4cc3oc1=O)N2` (stereo not given), the growth is 61.8%. Then `CN(C)c1ccnc(CNCCSC2(c3ccc(C(F)(F)F)cc3)c3ccccc3CCc3ccccc32)c1`, with -2.6% (active); and `O=C(Nc1cccc(-n2cnc3cc(-c4ccc(O)cc4)ccc32)c1)C1CC1`, with -5.51% (active); and `CSc1ccccc1NC(=O)c1ccc2nn(/C(C#N)=C/c3ccccn3)nc2c1`, with 48.1%. On to `CC(=O)Oc1ccc(/C=C/C(=O)N[C@@H](Cc2ccccc2)C(O)C(=O)NCc2ccccc2)cc1OC(C)=O` (stereo not given in full), for which the growth is 61.3%. Turning to `N#Cc1ccc(C(=O)Nn2c(N)cc3ccccc3c2=O)cc1`, the growth was 111%.

On to `COc1ccc2[nH]c(O)c(N=NC(=O)COc3ccc(NC(=O)Nc4ccccc4)cc3)c2c1`, for which the growth was 31.6%. Then `O=S(=O)(Nc1cccc(-n2cnc3cc(-c4ccc(O)cc4)ccc32)c1)C1CC1`, with -22.3% (active).

Regarding `NS(=O)(=O)c1ccc(N=Nc2c(O)n(CC(=O)Nc3ccccc3Cl)c3ccccc23)cc1`, the growth was 52.8%. On to `Nc1nc(C(F)(F)F)cs1`, for which the growth was 91.7%. For the molecule `S=c1c2ccccc2nc2n1CCc1c-2[nH]c2ccccc12`, the growth was 0.815% (active). With `CC1=C(C(=O)OC(C)C)C(c2cccc(O)c2)NC(=S)N1` (stereo not given), the growth is 105%.

The values above are taken from PubChem BioAssay (NCI).
